HPGD block: HPGD (human) dehydrogenase inhibition; AID 894; Potency, µM, for the others: at the top dose activity change, negative = inhibition, hits mostly inhibitors; purified HPGD, NADH fluorescence kinetic, PGE2 substrate; actives 4.3% (n = 150,000); further: potency means the concentration at half of the fitted maximal effect
Target sequence (P15428 whole entry, looked up): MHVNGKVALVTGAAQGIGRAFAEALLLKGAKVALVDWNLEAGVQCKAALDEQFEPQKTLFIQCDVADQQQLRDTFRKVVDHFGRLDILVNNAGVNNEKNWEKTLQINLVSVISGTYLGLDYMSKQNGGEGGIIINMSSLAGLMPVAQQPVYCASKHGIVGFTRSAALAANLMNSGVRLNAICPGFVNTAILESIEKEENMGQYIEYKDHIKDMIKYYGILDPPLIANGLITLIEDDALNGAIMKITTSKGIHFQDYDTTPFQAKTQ
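20 nM HPGD preincubated 15 min at room temperature with compound in 50 mM Tris-HCl pH 8, 0.01% Tween 20. Started with 1 mM NAD+ and 30 uM prostaglandin E2; NADH fluorescence (360/450 nm) read 5 times over 30-s intervals, last minus first.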
PNC inhibitor: perinucleolar compartment assembly inhibition; PC3M PTB-GFP, PNC prevalence imaging, 16 h; hits give low values; activity change (PNC), negative = inhibition, % at 10 µM; actives 3.1% (n = 140,000);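 active means readout at or below -70, meaning at least 70% loss of cells showing the perinucleolar compartment, a nuclear body marking cancer cells; inconclusive means readout between -30 and a set limit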;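 further: plate controls were DMSO wells for no effect and camptothecin positive control wells for full effect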
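Read-out is percentage of cells bearing a perinucleolar compartment, from automated 20x imaging of fixed, Hoechst-stained PC3M PTB-GFP cells. Cells were seeded 4 h, then exposed 16 h to compound (23 nl of library stock) in duplicate plates.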
IMPase cell inh: IMPase inhibition in cells; CHO-M1 cells, IP1 accumulation, HTRF TR-FRET ratio; inhibition (IP1 accumulation), % at 46.1 µM; 120,000 tested, under 10 active; active means well fitted curve in the direction sought with a large enough effect in the signal ratio, not every such curve was filed as active; inconclusive means small, poorly fitted or top-dose-only effect, or a change in a side signal; inactive means no such curve, though single readings can be large or run the other way; the % refers to the signal ratio;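 further: cells stimulated with carbachol in lithium chloride buffer; plate controls were DMSO basal wells for no effect and reference inhibitor wells for full effect; higher means more IMPase inhibition seen as more IP1 and lower FRET ratio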
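Carbachol-driven Gq signalling in CHO-M1 cells (2000/well) generates IP1. Compounds that block IMPase raise IP1 and so reduce the FRET signal from Eu-anti-IP1 and d2-IP1 after a 10 min room-temperature lysis.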
ALDH1A1 block: ALDH1A1 (human) enzyme inhibition; Purified ALDH1A1, NADH fluorescence, propionaldehyde substrate; Potency, µM (series often up to 75.3 µM), for inactives: at the top dose activity, negative = inhibition, hits mostly inhibitors; actives 7.3% (n = 220,000); AID 1030;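 further: potency means the concentration at half of the fitted maximal effect; plate controls were no enzyme wells and a reference inhibitor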
Target sequence (P00352 whole entry, looked up): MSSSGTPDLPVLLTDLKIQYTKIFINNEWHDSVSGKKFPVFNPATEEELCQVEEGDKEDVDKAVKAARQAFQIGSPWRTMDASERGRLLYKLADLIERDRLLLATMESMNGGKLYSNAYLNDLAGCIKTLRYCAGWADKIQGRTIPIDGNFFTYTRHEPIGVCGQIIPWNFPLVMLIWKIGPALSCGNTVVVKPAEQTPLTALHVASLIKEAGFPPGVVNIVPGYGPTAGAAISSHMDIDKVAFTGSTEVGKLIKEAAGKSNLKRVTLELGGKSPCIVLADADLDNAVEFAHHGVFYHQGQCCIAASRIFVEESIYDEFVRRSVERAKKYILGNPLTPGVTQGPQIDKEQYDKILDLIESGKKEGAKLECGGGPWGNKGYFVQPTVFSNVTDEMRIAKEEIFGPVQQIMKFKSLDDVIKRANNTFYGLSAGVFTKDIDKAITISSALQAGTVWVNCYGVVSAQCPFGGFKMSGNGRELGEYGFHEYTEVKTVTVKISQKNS
KinaseGlo FLuc: Kinase-Glo luciferase inhibition (counter-screen) | Q27757 | Kinase-Glo luciferase, ATP luminescence, 8 min | Potency, µM (titrated, usually from 38.3 µM), without a hit: top-dose activity change, negative = inhibition, most hits filed as inhibitors | actives 0.28% (n = 200,000); active means well fitted inhibition curve with a large enough effect; inconclusive means small, poorly fitted or top-dose-only effect; further: potency means the concentration at half of the fitted maximal effect; nearly all actives have a fitted effect of over 60% in size
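Compound is pinned into ATP-containing buffer (10 uM ATP, imidazole pH 7.2, 7 mM MgCl2). Kinase-Glo luciferase reagent is then added. Light output is recorded following an 8-min room-temperature incubation.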
LMNA splice mod: LMNA splicing modulation | actives 0.01% (n = 200,000) | Potency, µM (top dose mostly 46.1 µM), for inactives: top-dose ratio change, negative = inhibition, hits mostly inhibitors | HeLa LMNA splicing GFP/RFP minigene ratio, 48 h | AID 1487; active means well fitted inhibition curve with a large enough effect in the signal ratio, with a control signal flat, not every such curve was filed as active; inconclusive means small, poorly fitted or top-dose-only effect, or effect the other way, or a change in a side signal; the % refers to the signal ratio; further: potency means the concentration at half of the fitted maximal effect
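S3 HeLa stable clones carrying a lamin A-EGFP splicing minigene plus DsRed2 were seeded at 600 cells/well in Opti-MEM with 2% FBS, pin-dosed and incubated 48 h at 37°C. Acumen cytometry (488 nm) gave the GFP/RFP total-intensity ratio.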
The depositor's hits bear a star; [ ] = remark or other dose. Hits are enriched below; roughly 10% of the tested compounds scored in any of these assays. Unless noted, the call rests on the fitted dose curve; in most records, active means well fitted inhibition curve with a large enough effect (not every such curve was filed as active); inconclusive means small, poorly fitted or top-dose-only effect, or another doubt; inactive means no such curve, though single readings can be large or run the other way. Unless noted, on the % scale 0 is the no-effect control and ±100 the full control effect.

What do the screens show for `CCC1C/C(=C\c2cccnc2)C(=O)/C(=C/c2cccnc2)C1` (stereo not given)?
HPGD block: -24.7%; PNC inhibitor: -125.2*; ALDH1A1 block: inconclusive; KinaseGlo FLuc: -3.6%; LMNA splice mod: inconclusive

Results for CNS(=O)(=O)c1ccccc1C(=N)c1ccccc1 ?
HPGD block: -5.9%; ALDH1A1 block: 6.2%[13.5 µM]; KinaseGlo FLuc: -3.8%[7.66 µM]

What do the screens show for `Cc1cc(C)cc(CSCC(=O)N/N=C/c2ccc(OCC(=O)NCc3ccco3)cc2)c1`?
HPGD block: -18.4%; PNC inhibitor: inconclusive; IMPase cell inh: 1.5; ALDH1A1 block: 4.8%; KinaseGlo FLuc: 0.6%; LMNA splice mod: 4.4%

How did O=C(CSc1nnc(-c2c[nH]c3ccccc23)o1)N1c2ccccc2CCc2ccccc21 do in these assays?
HPGD block: -20.6%; PNC inhibitor: 34.4; IMPase cell inh: 2.2; ALDH1A1 block: 3.55µM*; KinaseGlo FLuc: 2.4%; LMNA splice mod: inconclusive

Results for Cc1cccc(NS(=O)(=O)c2ccc(NC(=O)CN(c3cc([N+](=O)[O-])ccc3C)S(C)(=O)=O)cc2)c1 ?
HPGD block: -5.8%; PNC inhibitor: -113.4*; ALDH1A1 block: 12.1%; KinaseGlo FLuc: 3.6%; LMNA splice mod: inconclusive

How did COC(=O)C1=C(C)N(CC2CC2)C(=O)N[C@H]1CCc1ccccc1 do in these assays?
HPGD block: -4.3%; ALDH1A1 block: 6.3%; KinaseGlo FLuc: 0.5%

How did O=C(NC(=S)Nc1ccc(NC(=O)c2ccco2)cc1)c1ccccc1 do in these assays?
HPGD block: -10.0%; PNC inhibitor: -88.0*; ALDH1A1 block: inconclusive; KinaseGlo FLuc: -4.2%; LMNA splice mod: -6.1%

Results for COc1ccc(Cn2c(-c3ccc(OC)cc3)nc3ccccc32)cc1 ?
HPGD block: -23.5%; PNC inhibitor: -100.0*; IMPase cell inh: 17.3; ALDH1A1 block: inconclusive; KinaseGlo FLuc: 1.0%; LMNA splice mod: inconclusive

What do the screens show for `CN(C)S(=O)(=O)c1ccc(/C(O)=C2/C(=O)C(=O)N(CCN3CCCCC3)C2c2cccnc2)cc1` (stereo not given)?
HPGD block: -9.4%; ALDH1A1 block: 22.4µM*; KinaseGlo FLuc: 0.3%

How did O=C(CSc1nc(-c2ccccc2)cs1)NC(=O)NCc1ccco1 do in these assays?
HPGD block: -19.0%; PNC inhibitor: -21.7; IMPase cell inh: 14.6; ALDH1A1 block: inconclusive; KinaseGlo FLuc: -6.2%; LMNA splice mod: inconclusive

What do the screens show for `CNc1ccccc(-c2ccc3cc4c(cc3n2)OCO4)c1=O`?
HPGD block: -2.6%; PNC inhibitor: -109.0*; ALDH1A1 block: inconclusive; KinaseGlo FLuc: inconclusive; LMNA splice mod: -1.1%

How did N#C/C(=C\c1cccc([N+](=O)[O-])c1)C(=O)NCc1cccnc1 do in these assays?
HPGD block: inconclusive; PNC inhibitor: -0.7; IMPase cell inh: 8.5; ALDH1A1 block: -5.3%; KinaseGlo FLuc: 4.2%; LMNA splice mod: -13.9%

Results for COc1ccc(OC)c(-c2ccccc2/C=N/NS(=O)(=O)c2ccc(C)cc2)c1 ?
ALDH1A1 block: 14.6%[13.5 µM]

Results for Nc1cccc(OCc2nc(N)nc(N)c2-c2ccc(Cl)cc2)c1 ?
HPGD block: -5.1%; ALDH1A1 block: -1.6%[13.5 µM]; KinaseGlo FLuc: -2.7%[7.66 µM]

Results for CCOC(=O)C1CCCN(C(=O)c2cnn3c(C(F)F)cc(-c4ccc(C)cc4)nc23)C1 (stereo not given) ?
HPGD block: inconclusive; PNC inhibitor: -106.5*; IMPase cell inh: 5.1; ALDH1A1 block: inconclusive; KinaseGlo FLuc: 2.3%; LMNA splice mod: 6.2%

What do the screens show for `Cc1cc(C)c2nc(Cl)c(CN(Cc3ccco3)C(=O)Nc3ccccc3C)cc2c1`?
HPGD block: inconclusive; PNC inhibitor: -90.4*; IMPase cell inh: 10.5; ALDH1A1 block: inconclusive; KinaseGlo FLuc: 11.5%; LMNA splice mod: inconclusive

What do the screens show for `Nc1nnc(SC2CC(=O)N(c3ccccc3)C2=O)s1` (stereo not given)?
HPGD block: 31.6µM*; PNC inhibitor: 11.0; IMPase cell inh: 2.5; ALDH1A1 block: 3.55µM*; KinaseGlo FLuc: -5.8%; LMNA splice mod: -2.2%

What do the screens show for `Cc1cc(C)c2nc3c(c([C@H](O)C4CCCCN4)c2c1)CC/C3=C/c1ccc(Cl)cc1` (stereo not given in full)?
HPGD block: -0.7%; ALDH1A1 block: 10.0%[13.5 µM]; KinaseGlo FLuc: -4.9%[7.66 µM]

What do the screens show for `O=C(NCc1ccc(F)cc1)N[C@@H](Cc1ccccc1)C(=O)O`?
HPGD block: -3.0%; PNC inhibitor: -126.9*; IMPase cell inh: -1.9; ALDH1A1 block: inconclusive; KinaseGlo FLuc: 5.4%; LMNA splice mod: -2.8%

How did O=C(NC(=S)Nc1cccc(Cl)c1N1CCCCC1)c1ccco1 do in these assays?
HPGD block: -10.9%; PNC inhibitor: inconclusive; IMPase cell inh: 10.0; ALDH1A1 block: inconclusive; KinaseGlo FLuc: 0.4%; LMNA splice mod: 8.1%

What do the screens show for `CCn1c(=O)cc(OCC(=O)NCc2ccco2)c2ccccc21`?
HPGD block: -25.0%; PNC inhibitor: inconclusive; IMPase cell inh: 2.7; ALDH1A1 block: inconclusive; KinaseGlo FLuc: -5.8%; LMNA splice mod: -5.6%

How did COc1cccc(C(=O)NCc2ccccc2OC)c1 do in these assays?
HPGD block: inconclusive; PNC inhibitor: 23.8; IMPase cell inh: 4.0; ALDH1A1 block: -11.5%; KinaseGlo FLuc: 0.2%; LMNA splice mod: 7.1%

Results for CS(=O)(=O)N1N=C(c2cccs2)CC1c1ccco1 (stereo not given) ?
ALDH1A1 block: 20µM*; KinaseGlo FLuc: -0.5%

Results for Cc1nn(-c2ccccc2)c(C)c1/C=N/NC(=O)c1cc(-c2cccc3ccccc23)n[nH]1 ?
HPGD block: -19.7%; PNC inhibitor: 37.8; IMPase cell inh: 4.2; ALDH1A1 block: 1.2%; KinaseGlo FLuc: -0.1%; LMNA splice mod: inconclusive

How did Cn1c(CO)cnc1SCc1ccc([N+](=O)[O-])cc1 do in these assays?
HPGD block: -2.0%; PNC inhibitor: 6.4; IMPase cell inh: -3.5; ALDH1A1 block: 28.2µM*; KinaseGlo FLuc: -6.4%; LMNA splice mod: -7.1%

What do the screens show for `O=C(/C=C/c1ccccn1)c1ccc(Br)cc1O`?
HPGD block: -2.5%; PNC inhibitor: inconclusive; ALDH1A1 block: -1.4%; KinaseGlo FLuc: 0.8%; LMNA splice mod: -7.3%

Results for N=c1sc2ccccc2n1CCS (tested in a mixture with another compound) ?
HPGD block: -10.8%; ALDH1A1 block: inconclusive; KinaseGlo FLuc: -4.7%[7.66 µM]

Results for Cc1ccc(NC(=O)COc2cccc3ccc(C)nc23)c(Br)c1 ?
HPGD block: 11.2µM*; PNC inhibitor: -16.0; ALDH1A1 block: inconclusive; KinaseGlo FLuc: -1.8%; LMNA splice mod: -8.2%

How did CCCCC1(C)OC(=O)C(=Cc2ccc(N(CC)CC)cc2)C(=O)O1 (stereo not given) do in these assays?
HPGD block: 20µM*; PNC inhibitor: 18.8; IMPase cell inh: -18.6; ALDH1A1 block: 0.398µM*; KinaseGlo FLuc: -7.6%; LMNA splice mod: 2.2%

What do the screens show for `COc1ccc2cc(CN(Cc3ccco3)C(c3nnnn3C3CCCCC3)C(C)C)c(=O)[nH]c2c1` (stereo not given)?
HPGD block: -15.9%; PNC inhibitor: 5.7; IMPase cell inh: 1.5; ALDH1A1 block: 15.8µM*; KinaseGlo FLuc: 1.4%; LMNA splice mod: 10.9%

What do the screens show for `Cc1ccc(NC(=O)CSc2nnc3nc(C)cc(C)n23)cc1`?
IMPase cell inh: 1.0

Bioassay records deposited in PubChem by National Center for Advancing Translational Sciences (NCATS).
